Data as given in publication PMC5540273 (PLoS ONE, 2017).

Experiments:
Conditions in all cases: concentration: 1 μM, replicates: in singlicate; n = 1
ACVR1B = system: ACVR1B
ACVR1 = system: ACVR1
ACVR2A = system: ACVR2A
ACVR2B = system: ACVR2B
ACVRL1 = system: ACVRL1
ADCK3 = system: T1, ADCK3
T1 construct: gene CABC1

ADCK4 = system: ADCK4
AKT1 = system: AKT1
AKT2 = system: AKT2
AKT3 = system: AKT3
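Also: KINOMEscan kinase panel screen.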

| Compound | %Inh (ACVR1B) [%] | %Inh (ACVR1) [%] | %Inh (ACVR2A) [%] | %Inh (ACVR2B) [%] | %Inh (ACVRL1) [%] | %Inh (ADCK3) [%] | %Inh (ADCK4) [%] | %Inh (AKT1) [%] | %Inh (AKT2) [%] | %Inh (AKT3) [%] |
| --- | --- | --- | --- | --- | --- | --- | --- | --- | --- | --- |
| CCCNC(=O)Nc1ccc(Oc2ncnc3ccn(C)c23)cc1 | 13 | 0 | 2 | 0 | 0 | 0 | 0 | 7 | 8 | 0 |
| CN1C(=O)C(Nc2cc(Cl)c(O)c(Cl)c2)=C(c2ccc(Cl)cc2)C1=O [SB-404321] | 0 | 0 | 0 | 0 | 0 | 3 | 16 | 0 | 0 | 0 |
| CCC(=O)c1c(-c2ccccc2)c2cc(Cl)ccc2c(=O)n1Cc1cc(C(=O)NC2CC2)n(C)n1 | 0 | 0 | 0 | 0 | 0 | 0 | 10 | 0 | 7 | 0 |
